Measurements reported in the supplement of paper PMC7411054.
Counter-ions that a name gives are not always drawn.

Experiments:
Conditions in all cases: treatment time: 24 h
A549-CANX-COX4 = assay: phenotypically active (imaging signature differs from DMSO and reproducible) at any of 0.3-9 uM (binary (1 = active, 0 = inactive)); higher = active
Procedure, shortened: (§1)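 Two criteria together defined phenotypic activity: deviation and reproducibility. Deviation meant ≥3 of 4 wells beyond the 95th percentile of Euclidean distances in solvent control wells, and reproducibility meant a median replicate Pearson correlation above the 95th percentile of non-replicates. Wells had been treated for 24 h at 0.3, 1, 3 or 9 µM in fifteen gene-edited A549, HepG2 and WPMY1 reporter lines before live imaging.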

A549-TP53BP1-CLTA = assay: as above
Procedure, shortened: as §1

HepG2-ACTB-RAB5A = assay: as above
Procedure, shortened: as §1

HepG2-CANX-COX4 [1] = assay: as above
Procedure, shortened: as §1

HepG2-GM130-SQSTM1 = assay: as above
Procedure, shortened: as §1

HepG2-TP53BP1-CLTA = assay: as above
Procedure, shortened: as §1

HepG2-TUBA1B-RELA [2] = assay: as above
Procedure, shortened: as §1

WPMY1-ACTB-RAB5A [3] = assay: as above
Procedure, shortened: as §1

WPMY1-CANX-COX4 = assay: as above
Procedure, shortened: as §1

WPMY1-GM130-SQSTM1 [4] = assay: as above
Procedure, shortened: as §1

WPMY1-TP53BP1-CLTA = assay: as above
Procedure, shortened: as §1

WPMY1-TUBA1B-RELA = assay: as above
Procedure, shortened: as §1

WPMY1-GM130-SQSTM1 [5] = assay: lowest phenotypically active concentration; higher = less potent
Procedure, shortened: as §1

A549-ACTB-RAB5A = assay: phenotypically active (imaging signature differs from DMSO and reproducible) at any of 0.3-9 uM (binary (1 = active, 0 = inactive)); higher = active
Procedure, shortened: as §1

A549-GM130-SQSTM1 = assay: as above
Procedure, shortened: as §1

A549-TUBA1B-RELA = assay: as above
Procedure, shortened: as §1

HepG2-CANX-COX4 [6] = assay: lowest phenotypically active concentration; higher = less potent
Procedure, shortened: as §1

HepG2-TUBA1B-RELA [7] = assay: as above
Procedure, shortened: as §1

WPMY1-ACTB-RAB5A [8] = assay: as above
Procedure, shortened: as §1

Structure (SMILES)	phenotypically active (A549-CANX-COX4)	phenotypically active (A549-TP53BP1-CLTA)	phenotypically active (HepG2-ACTB-RAB5A)	phenotypically active (HepG2-CANX-COX4 [1])	phenotypically active (HepG2-GM130-SQSTM1)	phenotypically active (HepG2-TP53BP1-CLTA)	phenotypically active (HepG2-TUBA1B-RELA [2])	phenotypically active (WPMY1-ACTB-RAB5A [3])	phenotypically active (WPMY1-CANX-COX4)	phenotypically active (WPMY1-GM130-SQSTM1 [4])	phenotypically active (WPMY1-TP53BP1-CLTA)	phenotypically active (WPMY1-TUBA1B-RELA)	lowest phenotypically active concentration (WPMY1-GM130-SQSTM1 [5])	phenotypically active (A549-ACTB-RAB5A)	phenotypically active (A549-GM130-SQSTM1)	phenotypically active (A549-TUBA1B-RELA)	lowest phenotypically active concentration (HepG2-CANX-COX4 [6])	lowest phenotypically active concentration (HepG2-TUBA1B-RELA [7])	lowest phenotypically active concentration (WPMY1-ACTB-RAB5A [8])
CC1(C)NC(=O)N(c2ccc([N+](=O)[O-])c(C(F)(F)F)c2)C1=O [nilutamide]	0 (inactive)	0 (inactive)	0 (inactive)	0 (inactive)	0 (inactive)	0 (inactive)	0 (inactive)	0 (inactive)	0 (inactive)	0 (inactive)	0 (inactive)	0 (inactive)							
C[C@@H](c1ncncc1F)[C@](O)(Cn1cncn1)c1ccc(F)cc1F [voriconazole]	0 (inactive)	0 (inactive)	0 (inactive)	0 (inactive)	0 (inactive)	0 (inactive)	0 (inactive)	0 (inactive)	0 (inactive)	0 (inactive)	0 (inactive)	0 (inactive)							
C/C(=C/C(=O)Nc1ccccc1C(=O)O)c1ccc2ccccc2c1	0 (inactive)	0 (inactive)	0 (inactive)	0 (inactive)	0 (inactive)	0 (inactive)	0 (inactive)	0 (inactive)	0 (inactive)	0 (inactive)	0 (inactive)	0 (inactive)							
OCc1ccccc1O[C@@H]1O[C@H](CO)[C@@H](O)[C@H](O)[C@H]1O [Salicin]	0 (inactive)	0 (inactive)	0 (inactive)	0 (inactive)	0 (inactive)	0 (inactive)	0 (inactive)	0 (inactive)	0 (inactive)	0 (inactive)	0 (inactive)	0 (inactive)							
COc1ccc2c3c(c(=O)n(C)c2c1OC)C=CC(C)(C)O3 [Veprisine]	0 (inactive)	0 (inactive)	0 (inactive)	0 (inactive)	0 (inactive)	0 (inactive)	0 (inactive)	0 (inactive)	0 (inactive)	1 (active)	1 (active)	0 (inactive)	9 µM	0 (inactive)	0 (inactive)	0 (inactive)			
COc1cc2nc(N3CCN(C(=O)c4ccco4)CC3)nc(N)c2cc1OC [prazosin]	0 (inactive)		0 (inactive)	1 (active)	0 (inactive)		1 (active)	0 (inactive)	0 (inactive)	0 (inactive)		0 (inactive)		0 (inactive)	0 (inactive)	0 (inactive)	9 µM	9 µM	
O=C(O)[C@H]1O[C@@H](Oc2cc3oc(-c4ccccc4)cc(=O)c3c(O)c2O)[C@H](O)[C@@H](O)[C@@H]1O [Baicalin]	0 (inactive)	0 (inactive)	0 (inactive)	0 (inactive)	0 (inactive)	0 (inactive)	0 (inactive)	0 (inactive)	0 (inactive)	1 (active)	0 (inactive)	0 (inactive)	3 µM	0 (inactive)	0 (inactive)	0 (inactive)			
C=C[C@H]1CN2CC[C@H]1C[C@@H]2[C@@H](O)c1ccnc2ccc(OC)cc12 [Quinidine hydrochloride monohydrate]	0 (inactive)		0 (inactive)	0 (inactive)	0 (inactive)		0 (inactive)	0 (inactive)	0 (inactive)	0 (inactive)		0 (inactive)		0 (inactive)	0 (inactive)	0 (inactive)			
CC(C)C(=O)Nc1ncc(-c2cc(C(F)F)nn2-c2c(Cl)cccc2Cl)s1	0 (inactive)		1 (active)	1 (active)	0 (inactive)		0 (inactive)	1 (active)	1 (active)	1 (active)		1 (active)	9 µM	1 (active)	0 (inactive)	0 (inactive)	9 µM		9 µM
Cc1ccc(C(=O)c2cc(O)c(O)c([N+](=O)[O-])c2)cc1 [tolcapone]	0 (inactive)	0 (inactive)	0 (inactive)	0 (inactive)	0 (inactive)	0 (inactive)	0 (inactive)	0 (inactive)	0 (inactive)	0 (inactive)	0 (inactive)	0 (inactive)							
C=C[C@H]1C[N@@]2CC[C@H]1C[C@@H]2[C@@H](O)c1ccnc2ccc(OC)cc12 [quinidine]	0 (inactive)		0 (inactive)	0 (inactive)	0 (inactive)		0 (inactive)	0 (inactive)	0 (inactive)	0 (inactive)		0 (inactive)		0 (inactive)	0 (inactive)	0 (inactive)			
CC(C)Cc1ccc(C(C)C(=O)O)cc1 (stereo unspecified) [ibuprofen]	0 (inactive)		0 (inactive)	0 (inactive)	0 (inactive)		0 (inactive)	0 (inactive)	0 (inactive)	0 (inactive)		0 (inactive)		0 (inactive)	0 (inactive)	0 (inactive)			
CNC(=O)c1c(-c2ccc(F)cc2)oc2cc(N(CCO)S(C)(=O)=O)c(C3CC3)cc12 [nesbuvir]	0 (inactive)	0 (inactive)	0 (inactive)	0 (inactive)	0 (inactive)	0 (inactive)	0 (inactive)	0 (inactive)	0 (inactive)	0 (inactive)	0 (inactive)	0 (inactive)							
COC(=O)[C@H]1[C@H]2C[C@H]3c4[nH]c5ccccc5c4CCN3C[C@H]2CC[C@@H]1O [Rauwolscine hydrochloride]	0 (inactive)	0 (inactive)	0 (inactive)	0 (inactive)	0 (inactive)	0 (inactive)	0 (inactive)	0 (inactive)	0 (inactive)	1 (active)	0 (inactive)	0 (inactive)	3 µM	0 (inactive)	0 (inactive)	0 (inactive)			
Cc1ccc(C(=O)c2ccc(CC(=O)O)n2C)cc1 [tolmetin]	0 (inactive)	0 (inactive)	0 (inactive)	0 (inactive)	0 (inactive)	0 (inactive)	0 (inactive)	0 (inactive)	0 (inactive)	0 (inactive)	0 (inactive)	0 (inactive)							
CC[C@@H]1C(=O)OC[C@@H]1Cc1cncn1C [Pilocarpine hydrochloride]	0 (inactive)	0 (inactive)	0 (inactive)	0 (inactive)	0 (inactive)	0 (inactive)	0 (inactive)	0 (inactive)	0 (inactive)	0 (inactive)	0 (inactive)	0 (inactive)							
O=S(c1ccccc1)c1ccc2nnnn2n1 (stereo unspecified)	0 (inactive)		0 (inactive)	0 (inactive)	0 (inactive)		0 (inactive)	0 (inactive)	1 (active)	0 (inactive)		1 (active)		1 (active)	0 (inactive)	0 (inactive)			
COC(=O)C1=C(C)NC(C)=C(C(=O)OCCN(C)Cc2ccccc2)C1c1cccc([N+](=O)[O-])c1 (stereo unspecified) [nicardipine]	0 (inactive)	0 (inactive)	0 (inactive)	0 (inactive)	0 (inactive)	0 (inactive)	0 (inactive)	0 (inactive)	0 (inactive)	1 (active)	0 (inactive)	0 (inactive)	9 µM	0 (inactive)	0 (inactive)	0 (inactive)			
CN(C)CCCC1(c2ccc(F)cc2)OCc2cc(C#N)ccc21 (stereo unspecified) [citalopram]	0 (inactive)	0 (inactive)	0 (inactive)	0 (inactive)	0 (inactive)	0 (inactive)	0 (inactive)	0 (inactive)	0 (inactive)	1 (active)	0 (inactive)	0 (inactive)	9 µM	0 (inactive)	0 (inactive)	0 (inactive)			
CN(CCOc1ccc(NS(C)(=O)=O)cc1)CCc1ccc(NS(C)(=O)=O)cc1 [dofetilide]	0 (inactive)		0 (inactive)	0 (inactive)	0 (inactive)		0 (inactive)	0 (inactive)	0 (inactive)	0 (inactive)		0 (inactive)		0 (inactive)	0 (inactive)	0 (inactive)			
CCCCCCCCCCCCc1ccc(S(=O)(=O)Nc2nncs2)cc1	0 (inactive)	0 (inactive)	0 (inactive)	0 (inactive)	0 (inactive)	0 (inactive)	0 (inactive)	0 (inactive)	0 (inactive)	0 (inactive)	0 (inactive)	0 (inactive)							
COc1ccc(-c2ccc3cc(C(=O)O)ccc3c2)cc1C12CC3CC(CC(C3)C1)C2 [Adapalene]	0 (inactive)	0 (inactive)	0 (inactive)	0 (inactive)	0 (inactive)	0 (inactive)	0 (inactive)	0 (inactive)	0 (inactive)	1 (active)	0 (inactive)	0 (inactive)	1 µM	0 (inactive)	0 (inactive)	0 (inactive)			
CN1C(=O)CC(c2ccccc2)C1=O (stereo unspecified) [phensuximide]	0 (inactive)	0 (inactive)	0 (inactive)	0 (inactive)	0 (inactive)	0 (inactive)	0 (inactive)	0 (inactive)	0 (inactive)	0 (inactive)	0 (inactive)	0 (inactive)							
C[C@H](CS)C(=O)N1CCC[C@H]1C(=O)O [captopril]	0 (inactive)		0 (inactive)	0 (inactive)	0 (inactive)		0 (inactive)	0 (inactive)	0 (inactive)	0 (inactive)		0 (inactive)		0 (inactive)	0 (inactive)	0 (inactive)			
CC(CCc1ccccc1)NCC(O)c1ccc(O)c(C(N)=O)c1 (stereo unspecified) [labetalol]	0 (inactive)	0 (inactive)	0 (inactive)	0 (inactive)	0 (inactive)	0 (inactive)	0 (inactive)	0 (inactive)	0 (inactive)	0 (inactive)	0 (inactive)	0 (inactive)							
COc1ccc(CCN(C)CCCC(C#N)(c2ccc(OC)c(OC)c2)C(C)C)cc1OC (stereo unspecified) [verapamil]	0 (inactive)		0 (inactive)	0 (inactive)	0 (inactive)		0 (inactive)	0 (inactive)	0 (inactive)	0 (inactive)		0 (inactive)		1 (active)	1 (active)	1 (active)			
O=C(O)/C(Cc1ccccc1[N+](=O)[O-])=N\Nc1nc(-c2ccc(Cl)c(Cl)c2)cs1	0 (inactive)	0 (inactive)	0 (inactive)	0 (inactive)	0 (inactive)	0 (inactive)	0 (inactive)	0 (inactive)	0 (inactive)	0 (inactive)	1 (active)	0 (inactive)		0 (inactive)	0 (inactive)	0 (inactive)			
